# SRC3 TRFRET art: counter-screen for PPARgamma SRC-3 recruitment agonists: TR-FRET artefact | 99,000 tested, 0.39% active | TR-FRET ratio at 8 µM | AID 1048 | PPARgamma/SRC-3 format; hits give high values; in the data active = TR-FRET ratio above about 2000
# SRC2 TRFRET art: flags TR-FRET format artefacts in PPARgamma SRC-2 recruitment agonist screen; TR-FRET ratio at 8 µM; 200,000 tested, 0.4% active; TR-FRET artefact counter-screen; hits give high values; in the data active = TR-FRET ratio above about 2000
# PPARg SRC3 recr: agonists of human PPARgamma SRC-3 coactivator recruitment; P37231; biochemical PPARgamma/SRC-3 coactivator recruitment assay; activation, % at 8 µM; 200,000 tested, 0.26% active; in the data active = activation above about 23%;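 note: 0% = DMSO and 100% = reference agonist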
# PPARg SRC-1 ag: agonists of human PPARgamma SRC-1 coactivator recruitment. activation, % at 8 µM. PPARgamma-SRC-1 coactivator recruitment biochemical assay. 200,000 tested, 0.41% active. P37231; in the data active = activation above about 19%;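 note: 0% = DMSO and 100% = reference agonist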
# SRC1 TRFRET art: TR-FRET artefact, counter-screen to PPARgamma/SRC-1 agonist assay. 99,000 tested, 0.34% active. TR-FRET ratio at 8 µM. AID 1051. TR-FRET detection artefact counter-screen, emission ratio; hits give high values; in the data active = TR-FRET ratio above about 2300
# PPARg SRC-2 ag: PPARgamma-driven SRC-2 recruitment agonism | P37231 | PPARgamma LBD-SRC-2 recruitment, biochemical | activation, % at 8 µM | 200,000 tested, 0.34% active | AID 1032;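 note: 0% = vehicle and 100% = reference agonist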
# PPARg SRC2 conf: human PPARgamma SRC-2 recruitment agonism, confirmation | shares compounds with PPARg SRC3 recr | biochemical SRC-2 recruitment by PPARgamma | activation, % at 8 µM | 790 tested, 52% active;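 note: 0% = vehicle alone and 100% = reference agonist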
# PPARg SRC1 conf: human PPARgamma SRC-1 recruitment agonism, confirmation. activation, % at 8 µM. PPARgamma–SRC-1 coactivator recruitment biochemical assay. 790 tested, 43% active. shares compounds with PPARg SRC3 recr; in the data active = activation above about 20%;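 note: 0% = vehicle wells and 100% = reference agonist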
# PPARg SRC3 ag: human PPARgamma SRC-3 recruitment agonism, confirmation | shares compounds with PPARg SRC3 recr | biochemical PPARgamma-SRC-3 coactivator recruitment, agonist mode | activation, % at 8 µM | 790 tested, 29% active; in the data active = activation above about 24%;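 note: 0% = vehicle wells and 100% = reference agonist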
# * hit, by the source's call; . = no result shown. Hits are enriched below; roughly 0.84% of the tested compounds scored in any of these assays. Cut-off read from the data, not from the text of the source, unless noted: active = activation above about 22%; inactive = the rest.
SMILES,SRC3 TRFRET art,SRC2 TRFRET art,PPARg SRC3 recr,PPARg SRC-1 ag,SRC1 TRFRET art,PPARg SRC-2 ag,PPARg SRC2 conf,PPARg SRC1 conf,PPARg SRC3 ag
Fc1cccc(NC(=S)NNc2c3ccccc3nc3ccccc23)c1,2517*,2526*,21,45*,3530*,53*,3,4,1
Cc1ccc(S(=O)(=O)N(C)C)cc1NC(=O)Cn1c(CN2CCOCC2)nc2ccccc2c1=O,1604,1765,2,6,1879,2,.,.,.
Cc1ccc(C)c(CN2C(=O)C3CCCN3c3ccc(C#N)cc32)c1 (stereo unspecified),.,1692,10,0,.,1,.,.,.
Cc1nnn(-c2nonc2N)c1C(=O)NNC(=O)c1ccc(Cl)c(Cl)c1,1748,1558,6,8,1600,2,.,.,.
Cc1cc(OC(=O)c2c(F)cc(F)cc2F)nc(C)n1,1756,1741,2,9,2078,-2,.,.,.
COC(=O)Cc1c(C)c2c(O)cc(C)cc2oc1=O,.,2058*,35*,20*,.,30*,27*,21*,18
Cc1ccc(OCC(=O)NCCc2c[nH]c3ccccc23)cc1,1528,1700,2,-4,1915,4,.,.,.
O=C(O)COc1ccc2nsnc2c1Cl,.,2267*,50*,38*,.,37*,46*,42*,27*
COc1cc(C(=O)NCC(=O)N/N=C(/C)c2cccs2)cc(OC)c1OC,1554,1410,-2,-4,1658,-11,.,.,.
CCCCNC(=O)CSc1nc(CCC)nc2ccccc12,1690,1519,31*,31*,2029,6,15,24*,14
Cc1ccc(S(=O)(=O)N2CCOCC2)cc1NC(=O)CSc1nnc2cc(C)c3ccccc3n12,1734,1791,3,5,2009,8,.,.,.
c1ccc(Sc2ncnc3c2oc2ccccc23)nc1,.,1640,7,2,.,15,.,.,.
O=C(NCCC1=CCCCC1)Nc1ccc2nsnc2c1,1916,1887,12,28*,2164,27*,16,13,10
CCn1c(=O)cc(OCC(=O)Nc2cccc(C)n2)c2ccccc21,.,1437,-8,-2,.,6,.,.,.
COc1ccc(NC(C)C(=O)N/N=C/c2ccccc2OCc2cccc(Br)c2)cc1 (stereo unspecified),1450,1675,37*,22*,1922,8,6,24*,22
CC(C)c1ccc(NC(=O)CNS(=O)(=O)c2ccc(F)cc2)cc1,1794,1814,-2,3,2036,9,.,.,.
CC(C)(C)c1cc(C(=S)N2CCN(CCO)CC2)cc(C(C)(C)C)c1O,.,1569,28*,6,.,10,.,.,.
COc1ccc(/C(O)=C2\C(=O)C(=O)N(c3cc(C)on3)C2c2ccccc2OC)cc1 (stereo unspecified),.,2135*,25,19*,.,32*,31*,25*,19
CCCCCn1c(CN2CCN(C)CC2)nc2c1c(=O)n(C)c(=O)n2C,.,1775,26*,5,.,11,2,3,1
Cc1ccc(C(C)NC(=O)/C(C#N)=C\c2c(C)[nH]c3ccccc23)cc1 (stereo unspecified),.,1569,4,19*,.,10,6,17,14
COc1cccc(Oc2nccc(N(C)C)c2C#N)c1,1584,1480,0,8,1809,3,.,.,.
COc1cc(C2C(C(C)=O)=C(O)C(=O)N2CCc2c[nH]c3ccccc23)ccc1O (stereo unspecified),.,1653,9,19*,.,5,0,0,3
COc1ccc(/C=C/C2=CC(C)(C)NC(=S)N2)cc1,1523,1588,-1,-10,1708,-3,.,.,.
COCCNC(=O)CSc1c2c(nc3ccc(Cl)cc13)CCCC2,2446*,2154*,20,39*,2521*,31*,19,10,12
N#Cc1cc2ccccc2nc1SCC(=O)Nc1ccc(S(=O)(=O)N2CCCC2)cc1,.,3014*,7,19*,.,13,5,4,3
SMILES,SRC3 TRFRET art,SRC2 TRFRET art,PPARg SRC3 recr,PPARg SRC-1 ag,SRC1 TRFRET art,PPARg SRC-2 ag,PPARg SRC2 conf,PPARg SRC1 conf,PPARg SRC3 ag
CCc1cc2c(=O)c(-c3nc(C)cs3)c(CCCC(=O)O)oc2cc1O,1707,1611,4,4,1835,2,.,.,.
Cc1ccc(C(=O)C2=C(O)C(=O)N(c3ncccn3)C2c2ccc(Cl)cc2)o1 (stereo unspecified),.,2243*,43*,28*,.,38*,28*,21*,22
O=c1c2cn[nH]c2nc(SCc2cc(=O)n3cc(Br)ccc3n2)n1-c1ccc(Br)cc1,2853*,2457*,22,33*,3354*,36*,28*,19,20
C=CCSC1=Nc2sccc2C2=NC(=O)CN12,.,1562,11,13,.,23*,9,8,7
Cc1nonc1CN(C)C(=O)c1ccc(OC2CCN(C(=O)c3cccnc3)CC2)cc1,1758,1537,1,11,1826,6,.,.,.
CN(CC1CCCO1)S(=O)(=O)c1ccc(C(=O)Nc2ccc3c(c2)OCO3)cc1 (stereo unspecified),1432,1460,3,4,1902,11,.,.,.
Cc1noc(C)c1S(=O)(=O)N(CC(=O)Nc1ccc2c(c1)OCO2)c1ccc(C(C)C)cc1,.,1718,5,4,.,11,.,.,.
CC1(C)NC(=O)N(CC(=O)OCC(=O)Nc2cccc(S(N)(=O)=O)c2)C1=O,1579,1571,2,-3,1881,-1,.,.,.
CCOc1ccc(-c2csc(NNC3=NCCCCC3)n2)cc1,1370,1444,5,23*,2430*,5,.,.,.
CS(=O)(=O)Nc1ccc(-c2n[nH]c(=S)n2-c2ccccc2)cc1,.,1649,11,19*,.,14,19,13,12
COc1cccc(C2/C(=C(\O)c3ccc(OC)c(OC)c3)C(=O)C(=O)N2c2cc(C)on2)c1 (stereo unspecified),.,1910,28*,17,.,29*,24*,17,15
COc1ccc(OC)c(C2C(C(=O)c3cccs3)=C(O)C(=O)N2c2cc(C)on2)c1 (stereo unspecified),.,1544,-2,-6,.,2,.,.,.
O=c1c(-c2ccco2)[n+]([O-])c2ccccc2n1OCc1ccccc1[N+](=O)[O-],1485,1426,2,8,1917,6,.,.,.
Clc1ccc(Cl)c(-c2ccc(/C=N/c3ncn[nH]3)o2)c1,.,2699*,58*,49*,.,54*,53*,38*,30*
Cc1cc2nc(-c3ccc(SCC(=O)Nc4ccc(S(=O)(=O)N5CCCC5)cc4)nc3)[nH]c2cc1C,3472*,3000*,20,31*,3103*,39*,79*,62*,50*
Cc1cc(=O)[nH]c(SCC(=O)Nc2ccc(S(=O)(=O)N3CCCCC3)cc2)n1,.,1360,-13,-3,.,6,.,.,.
O=C(NC1CCNCC1)C1CC1,1689,1387,5,3,1642,4,.,.,.
Cc1ccc(NC(=O)CCn2c(=S)oc3ccccc32)cc1,1728,1795,7,22*,2071,12,3,-1,1

# Compound activity deposited in PubChem by The Scripps Research Institute Molecular Screening Center.
